Assay results reported in the supplement of paper PMC11732987, “Enantioselective OTUD7B fragment discovery through chemoproteomics screening and high-throughput optimisation” (Communications Chemistry, 2025).

Assays:
Test in all cases: log2 ratio of Biotin-Ahx-Ub-VS probe labelling (fragment/DMSO); higher = less target engagement (more negative = stronger competition), active = hit call of the paper (q ≤ 0.05, log2 ratio ≤ -1)
Settings in all cases: compound concentration: 200 uM; treatment time: 3 h
USP19 = target: T1, USP19 (UniProt O94966)
T1 sequence (whole entry): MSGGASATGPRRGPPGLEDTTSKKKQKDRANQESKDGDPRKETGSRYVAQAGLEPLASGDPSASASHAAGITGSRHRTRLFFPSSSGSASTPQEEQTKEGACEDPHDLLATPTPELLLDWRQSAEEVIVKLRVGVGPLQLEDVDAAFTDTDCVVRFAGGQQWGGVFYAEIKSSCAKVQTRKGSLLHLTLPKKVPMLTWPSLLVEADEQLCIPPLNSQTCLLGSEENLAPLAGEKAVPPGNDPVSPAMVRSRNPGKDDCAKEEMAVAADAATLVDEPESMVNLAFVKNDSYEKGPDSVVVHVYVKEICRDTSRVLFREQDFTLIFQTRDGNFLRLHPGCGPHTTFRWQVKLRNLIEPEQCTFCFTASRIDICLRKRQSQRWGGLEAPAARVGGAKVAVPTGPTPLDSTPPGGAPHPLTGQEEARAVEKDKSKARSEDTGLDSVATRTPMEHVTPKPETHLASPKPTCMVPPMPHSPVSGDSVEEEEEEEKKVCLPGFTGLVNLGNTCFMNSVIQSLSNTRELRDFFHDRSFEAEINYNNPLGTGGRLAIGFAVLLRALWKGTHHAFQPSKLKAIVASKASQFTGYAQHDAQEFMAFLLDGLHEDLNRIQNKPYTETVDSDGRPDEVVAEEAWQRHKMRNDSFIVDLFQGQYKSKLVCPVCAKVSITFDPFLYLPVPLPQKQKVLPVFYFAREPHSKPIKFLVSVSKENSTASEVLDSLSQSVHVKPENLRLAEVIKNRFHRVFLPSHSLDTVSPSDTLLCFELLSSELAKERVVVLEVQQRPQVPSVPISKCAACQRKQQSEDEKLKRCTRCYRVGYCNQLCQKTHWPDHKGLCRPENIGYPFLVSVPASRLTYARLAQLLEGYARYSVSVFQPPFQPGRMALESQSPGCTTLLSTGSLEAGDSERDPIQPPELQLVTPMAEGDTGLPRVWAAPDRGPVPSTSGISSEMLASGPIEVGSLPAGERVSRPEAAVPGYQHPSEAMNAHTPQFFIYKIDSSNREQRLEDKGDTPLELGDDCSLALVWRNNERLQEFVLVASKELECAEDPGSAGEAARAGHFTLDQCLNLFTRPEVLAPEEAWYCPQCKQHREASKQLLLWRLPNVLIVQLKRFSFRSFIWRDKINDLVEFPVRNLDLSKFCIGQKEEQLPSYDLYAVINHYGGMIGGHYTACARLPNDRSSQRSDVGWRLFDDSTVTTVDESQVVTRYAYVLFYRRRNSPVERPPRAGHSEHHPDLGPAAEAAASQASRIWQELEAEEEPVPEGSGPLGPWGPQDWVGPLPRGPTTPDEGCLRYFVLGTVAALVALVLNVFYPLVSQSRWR
How it was run: (§1)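 Global-median-normalised Spectronaut label-free quantities were compared by unpaired t-test, and values are average log2 ratios of fragment over vehicle. Only proteins with ≥2 unique peptides were used. HEK293T lysate (495 µg per sample) was treated in triplicate with fragment at 200 µM or vehicle for 3 h and then with Biotin-Ahx-Ub-VS at 0.5 µM final for 1 h. Labelled DUBs were then NeutrAvidin-enriched, digested with LysC and trypsin, and run by diaPASEF LC-MS/MS.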

USP22 = target: T2, USP22 (UniProt Q9UPT9)
T2 sequence (whole entry): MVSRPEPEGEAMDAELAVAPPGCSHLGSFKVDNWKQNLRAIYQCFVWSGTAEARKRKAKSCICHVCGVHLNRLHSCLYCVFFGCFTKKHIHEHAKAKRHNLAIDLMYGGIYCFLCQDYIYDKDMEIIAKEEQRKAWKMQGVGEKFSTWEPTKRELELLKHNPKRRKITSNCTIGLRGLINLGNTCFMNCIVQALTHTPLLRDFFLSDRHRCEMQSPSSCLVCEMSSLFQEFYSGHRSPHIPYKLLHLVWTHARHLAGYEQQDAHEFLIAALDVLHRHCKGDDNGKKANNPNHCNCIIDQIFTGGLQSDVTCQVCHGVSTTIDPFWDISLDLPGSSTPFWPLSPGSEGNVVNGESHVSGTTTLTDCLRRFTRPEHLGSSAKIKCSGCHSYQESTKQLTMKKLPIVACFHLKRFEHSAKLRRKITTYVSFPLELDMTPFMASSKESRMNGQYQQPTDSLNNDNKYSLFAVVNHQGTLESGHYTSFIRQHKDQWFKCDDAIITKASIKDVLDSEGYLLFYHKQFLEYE
How it was run: as §1

USP24 = USP24 (UniProt Q9UPU5)
Sequence of USP24 (Q9UPU5 whole entry): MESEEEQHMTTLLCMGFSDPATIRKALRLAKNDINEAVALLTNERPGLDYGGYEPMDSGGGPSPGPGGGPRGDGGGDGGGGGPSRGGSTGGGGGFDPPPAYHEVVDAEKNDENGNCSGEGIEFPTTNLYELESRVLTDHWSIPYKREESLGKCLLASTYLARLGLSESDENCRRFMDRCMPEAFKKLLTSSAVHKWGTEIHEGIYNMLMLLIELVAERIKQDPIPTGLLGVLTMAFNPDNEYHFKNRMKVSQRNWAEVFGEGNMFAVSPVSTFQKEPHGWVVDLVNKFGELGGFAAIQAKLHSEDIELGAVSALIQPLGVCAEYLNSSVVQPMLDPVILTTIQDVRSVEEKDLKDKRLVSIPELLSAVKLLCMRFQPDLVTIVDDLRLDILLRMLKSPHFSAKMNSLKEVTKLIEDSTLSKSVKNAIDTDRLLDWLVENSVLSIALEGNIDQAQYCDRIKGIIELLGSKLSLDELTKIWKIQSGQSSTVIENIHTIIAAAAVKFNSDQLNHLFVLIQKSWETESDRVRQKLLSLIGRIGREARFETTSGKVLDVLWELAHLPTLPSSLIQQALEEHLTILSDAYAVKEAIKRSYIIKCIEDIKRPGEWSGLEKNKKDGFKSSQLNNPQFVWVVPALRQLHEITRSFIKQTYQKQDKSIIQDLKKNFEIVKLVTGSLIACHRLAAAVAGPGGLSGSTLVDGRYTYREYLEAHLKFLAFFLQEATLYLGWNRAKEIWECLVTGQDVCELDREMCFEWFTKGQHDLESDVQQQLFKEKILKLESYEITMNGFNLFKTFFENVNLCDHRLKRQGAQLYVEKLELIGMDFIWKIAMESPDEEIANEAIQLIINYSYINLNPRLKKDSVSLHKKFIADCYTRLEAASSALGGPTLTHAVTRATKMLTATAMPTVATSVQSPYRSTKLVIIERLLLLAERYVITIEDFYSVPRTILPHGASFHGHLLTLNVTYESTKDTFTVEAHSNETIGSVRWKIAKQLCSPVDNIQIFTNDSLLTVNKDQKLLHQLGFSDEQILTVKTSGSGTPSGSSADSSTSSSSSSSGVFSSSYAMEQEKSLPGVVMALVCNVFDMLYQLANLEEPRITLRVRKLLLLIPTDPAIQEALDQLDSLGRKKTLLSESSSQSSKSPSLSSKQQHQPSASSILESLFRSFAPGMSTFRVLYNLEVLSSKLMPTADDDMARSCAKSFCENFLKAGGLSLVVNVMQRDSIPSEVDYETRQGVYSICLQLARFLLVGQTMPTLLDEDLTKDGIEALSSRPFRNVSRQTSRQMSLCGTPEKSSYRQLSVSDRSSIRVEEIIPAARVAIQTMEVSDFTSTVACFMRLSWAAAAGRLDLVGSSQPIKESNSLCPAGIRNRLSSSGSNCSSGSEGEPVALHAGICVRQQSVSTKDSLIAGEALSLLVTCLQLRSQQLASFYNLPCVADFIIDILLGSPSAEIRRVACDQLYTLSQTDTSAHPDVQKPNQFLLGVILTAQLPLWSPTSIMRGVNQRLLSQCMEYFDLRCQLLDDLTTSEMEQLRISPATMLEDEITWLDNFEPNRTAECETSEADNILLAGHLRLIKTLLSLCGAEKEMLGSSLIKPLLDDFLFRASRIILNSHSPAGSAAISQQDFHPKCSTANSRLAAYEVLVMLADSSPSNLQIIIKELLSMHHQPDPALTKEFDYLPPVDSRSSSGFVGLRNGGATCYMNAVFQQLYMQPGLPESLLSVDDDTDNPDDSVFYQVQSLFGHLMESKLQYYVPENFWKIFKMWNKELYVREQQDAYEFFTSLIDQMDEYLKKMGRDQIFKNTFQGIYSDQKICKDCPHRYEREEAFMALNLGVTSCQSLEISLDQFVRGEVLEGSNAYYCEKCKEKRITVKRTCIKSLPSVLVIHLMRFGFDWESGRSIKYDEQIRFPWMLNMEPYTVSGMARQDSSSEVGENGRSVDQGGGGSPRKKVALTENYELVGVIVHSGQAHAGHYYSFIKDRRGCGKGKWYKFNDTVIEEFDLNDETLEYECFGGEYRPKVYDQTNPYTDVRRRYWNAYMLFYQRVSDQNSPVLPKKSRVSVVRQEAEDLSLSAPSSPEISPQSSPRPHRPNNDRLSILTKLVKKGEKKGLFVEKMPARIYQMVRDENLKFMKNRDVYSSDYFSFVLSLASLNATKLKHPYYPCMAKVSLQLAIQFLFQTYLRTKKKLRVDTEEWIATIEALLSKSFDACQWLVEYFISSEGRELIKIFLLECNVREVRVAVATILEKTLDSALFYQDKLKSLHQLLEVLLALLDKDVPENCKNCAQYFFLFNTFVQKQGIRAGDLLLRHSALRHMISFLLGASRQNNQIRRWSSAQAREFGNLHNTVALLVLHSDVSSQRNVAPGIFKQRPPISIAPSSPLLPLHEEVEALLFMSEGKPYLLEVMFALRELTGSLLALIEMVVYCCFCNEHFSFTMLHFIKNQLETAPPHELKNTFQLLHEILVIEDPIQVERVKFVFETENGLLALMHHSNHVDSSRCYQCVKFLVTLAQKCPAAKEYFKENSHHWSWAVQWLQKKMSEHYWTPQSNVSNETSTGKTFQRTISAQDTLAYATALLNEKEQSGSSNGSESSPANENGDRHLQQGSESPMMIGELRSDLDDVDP
How it was run: as §1

USP25 = target: T3, USP25 (UniProt Q9UHP3)
T3 sequence (whole entry): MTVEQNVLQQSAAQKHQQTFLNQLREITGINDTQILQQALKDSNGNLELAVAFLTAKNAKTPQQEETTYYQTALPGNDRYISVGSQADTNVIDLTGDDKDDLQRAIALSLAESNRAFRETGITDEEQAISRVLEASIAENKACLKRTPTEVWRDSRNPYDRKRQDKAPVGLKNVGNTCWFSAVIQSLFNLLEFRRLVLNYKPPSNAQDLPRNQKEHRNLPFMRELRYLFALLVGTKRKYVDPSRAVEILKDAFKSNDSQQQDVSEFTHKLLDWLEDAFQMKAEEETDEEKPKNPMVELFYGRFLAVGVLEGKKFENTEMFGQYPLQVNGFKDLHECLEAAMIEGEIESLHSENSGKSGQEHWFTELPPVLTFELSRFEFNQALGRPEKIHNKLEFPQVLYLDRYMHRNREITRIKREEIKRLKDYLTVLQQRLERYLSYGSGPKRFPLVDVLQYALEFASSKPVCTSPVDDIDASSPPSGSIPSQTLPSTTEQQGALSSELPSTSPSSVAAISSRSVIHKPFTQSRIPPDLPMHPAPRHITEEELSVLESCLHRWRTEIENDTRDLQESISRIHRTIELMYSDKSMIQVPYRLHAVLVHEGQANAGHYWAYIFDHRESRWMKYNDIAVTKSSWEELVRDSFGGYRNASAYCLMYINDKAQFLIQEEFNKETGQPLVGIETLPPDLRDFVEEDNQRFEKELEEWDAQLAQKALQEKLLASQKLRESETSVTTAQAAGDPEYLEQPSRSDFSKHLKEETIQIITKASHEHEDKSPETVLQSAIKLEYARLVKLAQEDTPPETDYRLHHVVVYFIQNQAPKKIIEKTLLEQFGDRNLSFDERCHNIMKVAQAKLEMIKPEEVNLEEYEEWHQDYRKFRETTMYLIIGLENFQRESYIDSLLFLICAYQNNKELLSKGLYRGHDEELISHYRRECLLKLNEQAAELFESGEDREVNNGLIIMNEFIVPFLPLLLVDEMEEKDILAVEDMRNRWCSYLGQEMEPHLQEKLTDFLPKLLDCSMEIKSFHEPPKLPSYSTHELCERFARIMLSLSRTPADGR
How it was run: as §1

USP28 = target: T4, USP28 (UniProt Q96RU2)
T4 sequence (whole entry): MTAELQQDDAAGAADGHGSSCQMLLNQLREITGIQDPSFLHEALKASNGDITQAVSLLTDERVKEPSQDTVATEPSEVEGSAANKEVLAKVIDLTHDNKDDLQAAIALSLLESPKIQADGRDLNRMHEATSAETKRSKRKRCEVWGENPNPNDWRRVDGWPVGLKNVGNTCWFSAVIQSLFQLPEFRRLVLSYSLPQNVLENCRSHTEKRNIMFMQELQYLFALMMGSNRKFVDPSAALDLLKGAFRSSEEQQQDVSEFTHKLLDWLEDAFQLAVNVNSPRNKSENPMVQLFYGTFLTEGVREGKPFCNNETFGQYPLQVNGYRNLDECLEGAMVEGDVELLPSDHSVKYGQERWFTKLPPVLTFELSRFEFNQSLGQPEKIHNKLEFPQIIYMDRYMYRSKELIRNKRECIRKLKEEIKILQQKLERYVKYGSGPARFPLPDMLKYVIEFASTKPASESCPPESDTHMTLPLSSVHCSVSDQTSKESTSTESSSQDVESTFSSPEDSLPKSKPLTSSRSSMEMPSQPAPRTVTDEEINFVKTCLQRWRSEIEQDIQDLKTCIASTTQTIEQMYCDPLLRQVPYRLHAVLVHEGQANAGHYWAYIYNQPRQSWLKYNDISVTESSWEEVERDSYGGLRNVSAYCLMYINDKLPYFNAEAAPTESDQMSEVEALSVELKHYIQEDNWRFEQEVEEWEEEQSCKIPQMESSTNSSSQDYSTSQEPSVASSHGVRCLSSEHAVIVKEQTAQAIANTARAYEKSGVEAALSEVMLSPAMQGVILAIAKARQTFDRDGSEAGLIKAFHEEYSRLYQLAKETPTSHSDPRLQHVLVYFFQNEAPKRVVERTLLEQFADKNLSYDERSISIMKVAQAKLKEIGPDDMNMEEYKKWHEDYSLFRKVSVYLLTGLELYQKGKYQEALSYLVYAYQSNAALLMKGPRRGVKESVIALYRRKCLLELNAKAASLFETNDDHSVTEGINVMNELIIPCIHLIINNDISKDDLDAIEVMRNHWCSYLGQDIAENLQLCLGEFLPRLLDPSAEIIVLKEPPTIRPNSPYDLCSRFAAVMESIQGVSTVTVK
How it was run: as §1

Measured: log2 ratio of Biotin-Ahx-Ub-VS probe labelling

O=C(CCl)NC1(c2ccc3c(c2)OCCO3)CCCC1
inactive: USP19 -0.103 | USP22 0.0133 | USP24 -0.451 | USP25 -0.337 | USP28 -0.402
